Compounds with a hit are over-represented: about 2.4% of the library has one in this group of screens.
ULK1 inh – inhibitors of human ULK1 kinase; hit rate 1.9% among 30,000; inhibition, % at 5.96 µM; AlphaScreen Atg13 phosphorylation by ULK1, luminescence; in the data active = inhibition above about 43%;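 note: 0% = median of compound wells and 100% = no enzyme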
ASK1 primary – inhibitors of human ASK1 kinase | Q99683 | hit rate 0.99% among 22,000 | AlphaScreen MKK6 phosphorylation by ASK1, luminescence | inhibition, % at 7.44 µM | AID 1159602; in the data active = inhibition above about 35%;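 note: 0% = median of compound wells and 100% = no enzyme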
Target sequence (Q99683 whole entry, looked up): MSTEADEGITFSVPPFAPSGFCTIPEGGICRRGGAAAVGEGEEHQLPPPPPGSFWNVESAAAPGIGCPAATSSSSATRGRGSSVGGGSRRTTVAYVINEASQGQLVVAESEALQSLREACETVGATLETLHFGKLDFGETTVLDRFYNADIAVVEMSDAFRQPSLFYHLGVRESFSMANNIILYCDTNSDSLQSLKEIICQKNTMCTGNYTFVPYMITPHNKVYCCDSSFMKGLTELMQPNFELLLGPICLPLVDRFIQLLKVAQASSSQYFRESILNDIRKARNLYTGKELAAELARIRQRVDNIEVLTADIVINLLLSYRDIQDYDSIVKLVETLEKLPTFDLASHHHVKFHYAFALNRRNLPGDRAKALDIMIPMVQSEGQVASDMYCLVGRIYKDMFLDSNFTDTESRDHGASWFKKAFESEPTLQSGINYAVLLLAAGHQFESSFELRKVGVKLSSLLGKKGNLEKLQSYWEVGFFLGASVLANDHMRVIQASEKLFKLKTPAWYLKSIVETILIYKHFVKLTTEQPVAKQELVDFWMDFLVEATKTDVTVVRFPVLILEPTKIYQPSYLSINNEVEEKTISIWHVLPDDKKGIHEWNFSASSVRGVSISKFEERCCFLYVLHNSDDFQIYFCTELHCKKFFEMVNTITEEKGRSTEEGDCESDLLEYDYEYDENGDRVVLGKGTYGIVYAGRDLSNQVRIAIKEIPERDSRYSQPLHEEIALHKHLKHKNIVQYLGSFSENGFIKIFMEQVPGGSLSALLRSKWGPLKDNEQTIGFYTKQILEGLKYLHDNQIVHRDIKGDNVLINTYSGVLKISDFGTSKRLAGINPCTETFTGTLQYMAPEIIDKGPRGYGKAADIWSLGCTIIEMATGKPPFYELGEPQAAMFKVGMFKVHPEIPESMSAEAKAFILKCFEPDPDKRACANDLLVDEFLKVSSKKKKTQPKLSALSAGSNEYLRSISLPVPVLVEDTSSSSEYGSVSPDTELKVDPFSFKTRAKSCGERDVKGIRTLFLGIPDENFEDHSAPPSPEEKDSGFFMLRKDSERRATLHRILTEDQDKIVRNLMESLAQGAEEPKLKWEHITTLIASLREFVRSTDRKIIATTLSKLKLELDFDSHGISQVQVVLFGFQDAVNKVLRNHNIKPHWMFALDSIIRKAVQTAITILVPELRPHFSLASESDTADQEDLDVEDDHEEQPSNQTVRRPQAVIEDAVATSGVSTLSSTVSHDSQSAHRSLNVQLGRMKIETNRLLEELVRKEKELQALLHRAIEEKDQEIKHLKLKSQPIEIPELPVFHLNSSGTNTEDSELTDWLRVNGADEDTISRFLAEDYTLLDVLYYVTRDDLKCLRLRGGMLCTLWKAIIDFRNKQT
* hit, by the source's call; . = not tested or not shown.

SMILES	ULK1 inh	ASK1 primary
O=C(Nc1ccc(N2CCOCC2)cc1)c1cccc(Nc2ccncn2)n1	52.5*	-30.4
CCCNc1nc(N2CCOCC2)nc2c1ncn2-c1ccsc1	-14.8	-43.5
COc1cc2nc(-c3ccc(C(=O)NC4CC4)cc3)nc(Nc3ccc(N4CCOCC4)cc3)c2cc1OC	-23.5	14.0
CC(C)n1cnc2c(NCCO)nc(-c3csc4ccccc34)nc21	7.5	-3.9
CCN(CC)c1nc(NCCc2ccc(OC)cc2)nc(Nc2cccc(N(C)C)c2)n1	1.5	16.6
O=C(O)COc1cccc(-c2nc(Nc3ccc4[nH]ncc4c3)c3ccccc3n2)c1	5.8	2.4
O=C(c1cc(O)c(O)c(O)c1)c1ccc(O)c(O)c1O	83.3*	.
CN1CCN(c2ncn(-c3ccc(Nc4ncc(F)c(-c5cccc(N6CCOCC6)c5)n4)cc3)n2)CC1	-2.6	14.9
CN(C)c1cccc(Nc2nc(NC3CCN(Cc4ccccc4)CC3)c3ncn(Cc4ccc(C(F)(F)F)cc4)c3n2)c1	44.3*	33.8
CN(c1ncccc1CNc1nc(Nc2ccc3c(c2)CC(=O)N3)ncc1C(F)(F)F)S(C)(=O)=O	78.1*	25.8
CC(C)n1cnc2c(Nc3ccc4c(c3)OCO4)nc(NCc3ccc4c(c3)OCO4)nc21	-11.1	39.9*
CN(C)c1cccc(Nc2nc(NCCO)c3ncn(Cc4ccc(C(F)(F)F)cc4)c3n2)c1	53.7*	7.5
Cc1nc(Nc2cc(Nc3ccccn3)c(C(F)(F)F)cn2)cc(-c2cncnc2)n1	32.3	22.0
c1ccc(OCCNc2nc(Nc3ccccn3)nc3c2ncn3C2CCCCC2)cc1	-6.2	1.0
Nc1nc(Nc2ccccc2)cc(Nc2ccccn2)n1	5.4	9.5
CC(C)n1cnc2c(Nc3ccc(N4CCOCC4)cc3)nc(NCc3cccnc3)nc21	46.9*	10.4
COc1ccc2c(c1)CC(C(=O)Nc1ccc(-c3cn[nH]c3)cc1Oc1cccnc1)CO2 (stereo not drawn)	-17.2	-1.4
CNC(=O)c1ccccc1Nc1cc(Nc2ccc(F)cc2OC)ncc1C(F)(F)F	87.1*	-1.4
COc1cc(Nc2nc(Nc3ccncn3)ncc2C)cc(OC)c1OC	14.8	22.9
Cc1noc(C)c1-c1cccc(C(=O)Nc2ccccc2)n1	6.9	-1.2
c1cncc(CNc2nc(Nc3ccc4c(c3)OCO4)c3ncn(-c4ccsc4)c3n2)c1	52.9*	28.6
COc1cc(NC(=O)c2cccc(-n3cc(/C=C/C(=O)c4ccccc4)cn3)c2)ccc1CN(C)C	21.0	-17.6
COc1cc(Nc2nc(Nc3ccccc3)ncc2C)cc(OC)c1OC	62.5*	14.9
CC(C)n1cnc2c(Nc3ccc(N4CCOCC4)cc3)nc(Nc3cccnc3)nc21	48.9*	-6.7
COc1ccc(CCNc2ncnc3nc(-c4csc5ccccc45)[nH]c23)cc1	-8.1	-9.0
SMILES	ULK1 inh	ASK1 primary
c1ccc(Nc2nc(Nc3ccccc3)c3ncn(-c4ccccc4)c3n2)cc1	5.8	21.5
COCCNC(=O)c1ccc2cncc(-c3ccsc3)c2n1	53.2*	.
c1ccc(CN2CCC(Nc3nc(Nc4ccncn4)nc4nc[nH]c34)CC2)cc1	17.1	7.0
O=C(Nc1cnn(-c2cccc(CNc3ccc(N4CCOCC4)cc3)c2)c1)Nc1ccccc1Cl	49.4*	24.6
COc1cc(Nc2nc(Nc3ccccn3)ncc2C)cc(OC)c1OC	51.5*	-9.1
COc1cc2nc(Nc3ccc(N4CCOCC4)cc3)nc(NCCCN3CCCC3=O)c2cc1OC	20.7	17.4
NC(Cc1ccccc1)c1nc2ccc(-c3cccc4ncccc34)cc2[nH]1 (stereo not drawn)	-19.9	-17.3
Cc1nc(NCCN(C)C)cc(-c2ccccc2F)n1	-9.1	.
FC(F)(F)c1ccc(Cn2cnc3c(Nc4ccccc4)nc(Nc4ccccc4)nc32)cc1	-8.8	10.0
COc1ccc(CCNC(=O)c2cccc(-c3ccc(OC)cc3)n2)cc1	-10.6	-24.7
O=C(Nc1ccc(F)c(F)c1N1CCC2(CC1)OCCO2)c1ccc(Br)o1	52.9*	-18.2
Cc1cnc(Nc2ccc(N3CCOCC3)cc2)nc1NCc1cccnc1	24.7	16.6
CC(C)n1cnc2c(Nc3ccc(N4CCOCC4)cc3)nc(NCc3ccc4c(c3)OCO4)nc21	7.4	34.5
CC(=O)Nc1ccc(Nc2cc(Nc3cccc(N(C)C)c3)ncn2)cc1	1.6	-7.4
COc1ccc(CNc2nc(Nc3ccc(OC)cc3)nc3c2ncn3C(C)C)cc1	-26.3	9.0
COc1cc(Nc2nc(Nc3cccnc3)ncc2C)cc(OC)c1OC	32.5	4.8
Cc1ccc(S(=O)(=O)/N=C2/C(Cl)=C(Cl)C(=O)c3ccccc32)cc1	-2.4	.
O=C(NCCN1CCOCC1)c1ccc2nc(NC3CCC(O)CC3)sc2c1 (stereo not drawn)	-9.0	-3.1
O=C(NCc1ccccc1)c1cccc(NCCCN2CCCC2=O)c1	53.7*	-5.8
COc1ccc(CCC(=O)Nc2ccc(-c3cn[nH]c3)c(OC)c2)cc1	-6.8	3.3
CCOc1cc(/C=N/N2C(=O)C3C(C2=O)C2C=CC3C23CC3)ccc1O (stereo not drawn)	5.2	.
FC(F)(F)c1ccc(Cn2cnc3c(NCc4ccccc4)nc(Nc4nccc5ccccc45)nc32)cc1	-6.5	-23.9

Source: PubChem (The Scripps Research Institute Molecular Screening Center)
